Laboratory results as given in PubChem BioAssay AID1159580 (chemical genetic matrix, 2015).
Where “and” joins values, the source holds several entries; their conditions need not be identical. Identical values can stand only once. Among all 5,500 compounds or so, about 2,000 (36%) were called active. Another 18% or so got no clear call; they are omitted. Rule as the data show it: active = normalized growth mostly below about 0.91 (no sharp cut-off); inconclusive = no clear call, values can overlap the other calls; inactive = mostly above about 0.92. This is one part of the list.

Assay: chemical genetic growth profiling, strain panel (AID 1159580);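 also: tested at 20 µM; growth read once vehicle control cultures reached saturation at 30 °C; 1 = growth at the plate median or of vehicle wells; lower values mean less growth of the strain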
Conditions: S. cerevisiae deletion strains, growth OD

Measured: normalized growth

COC(=O)C(N)CS (stereo unspecified)
inactive: locus YAL013W, strain DEP1, hits give low values 0.991 | locus YAL021C, strain ccr4, hits give low values 0.93 | locus YAL026C, strain drs2, hits give low values 0.967 | locus YAL030W, strain snc1, hits give low values 0.993 | locus YBL061C, strain skt5, hits give low values 0.998 | locus YBR009C, strain hhf1, hits give low values 0.958 | locus YBR021W, strain FUR4, hits give low values 0.994 | locus YBR023C, strain chs3, hits give low values 1.02 | locus YBR171W, strain sec66, hits give low values 0.984 | locus YBR229C, strain ROT2, hits give low values 0.992 | locus YBR231C, strain swc5, hits give low values 0.974 | locus YBR279W, strain paf1, hits give low values 1.01 | locus YCL011C, strain gbp2, hits give low values 0.996 | locus YCL016C, strain dcc1, hits give low values 1.04 | locus YCL029C, strain bik1, hits give low values 0.964 | locus YCL069W, strain vba3, hits give low values 0.954 | locus YCR088W, strain abp1, hits give low values 0.982 | locus YDL005C, strain med2, hits give low values 1 | locus YDL035C, strain GPR1, hits give low values 0.978 | locus YDL040C, strain nat1, hits give low values 0.99 | locus YDL074C, strain BRE1, hits give low values 0.98 | locus YDL101C, strain DUN1, hits give low values 0.984 | locus YDL134C, strain PPH21, hits give low values 0.977 | locus YDL185W, strain tfp1, hits give low values 0.966 | locus YDL192W, strain arf1, hits give low values 0.975 | locus YDR001C, strain nth1, hits give low values 0.984 | locus YDR069C, strain doa4, hits give low values 0.959 | locus YDR101C, strain arx1, hits give low values 0.985 | locus YDR137W, strain rgp1, hits give low values 0.924 | locus YDR150W, strain NUM1, hits give low values 0.996 | locus YDR159W, strain sac3, hits give low values 0.929 | locus YDR162C, strain NBP2, hits give low values 0.985 | locus YDR195W, strain ref2 1.03 | locus YDR297W, strain sur2, hits give low values 0.98 | locus YDR318W, strain mcm21, hits give low values 0.93 | locus YDR334W, strain swr1, hits give low values 0.959 | locus YDR335W, strain msn5, hits give low values 0.995 | locus YDR388W, hits give low values 0.951 | locus YDR392W, strain spt3, hits give low values 0.806 | locus YDR502C, strain sam2, hits give low values 0.98 | locus YEL003W, strain gim4, hits give low values 0.966 | locus YEL037C, strain rad23, hits give low values 0.978 | locus YEL061C, strain CIN8 (second series), hits give low values 0.966 | locus YEL061C, strain CIN8, hits give low values 0.997 | locus YER015W, strain faa2, hits give low values 0.997 | locus YER016W, strain bim1, hits give low values 0.997 | locus YER110C, hits give low values 0.991 | locus YER111C, strain swi4, hits give low values 1.03 | locus YER155C, strain BEM2 (second series), hits give low values 0.886 | locus YER155C, strain BEM2, hits give low values 1 | locus YER167W, strain BCK2, hits give low values 0.971 | locus YFR010W, strain ubp6, hits give low values 0.94 | locus YGL078C, strain dbp3, hits give low values 0.988 | locus YGL086W, strain mad1, hits give low values 0.976 | locus YGL167C, strain pmr1, hits give low values 0.977 | locus YGL173C, strain kem1, hits give low values 0.938 | locus YGL227W, strain vid30, hits give low values 0.971 | locus YGL240W, strain doc1, hits give low values 0.941 | locus YGL248W, strain PDE1, hits give low values 0.959 | locus YGL253W, strain hxk2, hits give low values 0.976 | locus YGR078C, strain PAC10, hits give low values 0.976 | locus YGR135W, strain pre9, hits give low values 0.947 | locus YGR229C, strain SMI1, hits give low values 0.949 | locus YGR252W, strain gcn5, hits give low values 0.883 | locus YHR013C, strain ard1, hits give low values 0.938 | locus YHR027C, strain rpn1, hits give low values 0.97 | locus YHR030C, strain SLT2, hits give low values 0.99 and 1.05 | locus YHR079C, strain IRE1 (second series), hits give low values 0.964 | locus YHR079C, strain IRE1, hits give low values 1.04 | locus YHR094C, strain hxt1, hits give low values 0.991 | locus YHR129C, strain ARP1, hits give low values 0.992 | locus YHR142W, strain chs7, hits give low values 1 | locus YHR200W, strain rpn10, hits give low values 0.973 | locus YIL066C, strain RNR3, hits give low values 0.975 | locus YIL073C, strain SPO22, hits give low values 0.903 | locus YIL125W, strain kgd1, hits give low values 0.991 | locus YIR030C, strain dcg1, hits give low values 0.984 | locus YJL092W, strain hpr5, hits give low values 0.995 | locus YJL095W, strain BCK1 (second series), hits give low values 0.995 | locus YJL095W, strain BCK1, hits give low values 0.929 and 1.04 | locus YJL115W, strain asf1, hits give low values 0.977 | locus YJL129C, strain trk1, hits give low values 1.01 | locus YJL134W, strain LCB3, hits give low values 0.996 | locus YJL154C, strain vps35, hits give low values 0.97 | locus YJL164C, strain tpk1, hits give low values 0.965 | locus YJL166W, strain qcr8, hits give low values 0.961 | locus YJL168C, strain set2, hits give low values 0.979 | locus YJL187C, strain SWE1 (second series), hits give low values 0.972 | locus YJL187C, strain SWE1, hits give low values 0.998 | locus YJR043C, strain POL32, hits give low values 0.977 | locus YJR066W, strain TOR1, hits give low values 0.998
